# Screens: PubChem BioAssay, several laboratories
# bovine MsrA act: bovine MsrA enzyme activators, primary screen, biochemical, absorbance, HTS; purified bovine MsrA, absorbance read-out; activation, % at 10.6 µM; actives 0.3% (n = 360,000); AID 602163, 2012; in the data active means activation above about 7.5%;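 further: 0% = vehicle and 100% = reference activator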
# DSG3 Ab inh: inhibitors of pemphigus antibody binding to DSG3, primary screen, biochemical, bead-based, flow cytometry, scFv-GFP. Desmoglein-3 (Homo sapiens), P32926. actives 0.48% (n = 310,000). binding (percent of control), % at 10 µM. AID 588358, 2011. DSG3-coupled beads, scFv-anti-DSG3-GFP binding; active compounds read low;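 active means binding more than 3 SD below its plate's average and above zero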;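 further: hits lower antibody fragment binding to DSG3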
# MsrA inh: bovine MsrA enzyme inhibitors, primary screen, biochemical, absorbance, HTS; Methionine sulfoxide reductase A (Bos taurus); purified bovine MsrA, absorbance read-out; inhibition, % at 15.5 µM; actives 0.75% (n = 360,000); AID 651718, 2012;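 further: 0% = vehicle wells with enzyme and 100% = reference inhibitor wells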
# rCAG RNA binder: binders of r(CAG) RNA repeats, primary screen, biochemical, fluorescence; r(CAG) RNA repeat, TO-PRO-1 dye displacement fluorescence; inhibition, % at 3 µM; actives 1.3% (n = 370,000);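 active means inhibition above the plate cutoff, the mean of all test compounds on that plate plus 3 SD, cut at about 35% in these data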;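 further: 0% = DMSO alone and 100% = 100 µM mitoxantrone as full dye displacement; higher means more dye released from RNA so lower well fluorescence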
# DAGLB inhibitor: DAGLB lipase inhibitors, primary screen, biochemical, fluorescence, HTS; AID 504411, 2011; HEK293T DAGLB membrane lysate, EnzChek fluorogenic substrate; Diacylglycerol lipase-beta (Homo sapiens), Q8NCG7; actives 0.059% (n = 340,000); inhibition, % at 5.17 µM; in the data active means inhibition above about 34%;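 further: 0% = enzyme with vehicle and 100% = wells lacking enzyme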
# Target sequence (Q8NCG7 whole entry, looked up): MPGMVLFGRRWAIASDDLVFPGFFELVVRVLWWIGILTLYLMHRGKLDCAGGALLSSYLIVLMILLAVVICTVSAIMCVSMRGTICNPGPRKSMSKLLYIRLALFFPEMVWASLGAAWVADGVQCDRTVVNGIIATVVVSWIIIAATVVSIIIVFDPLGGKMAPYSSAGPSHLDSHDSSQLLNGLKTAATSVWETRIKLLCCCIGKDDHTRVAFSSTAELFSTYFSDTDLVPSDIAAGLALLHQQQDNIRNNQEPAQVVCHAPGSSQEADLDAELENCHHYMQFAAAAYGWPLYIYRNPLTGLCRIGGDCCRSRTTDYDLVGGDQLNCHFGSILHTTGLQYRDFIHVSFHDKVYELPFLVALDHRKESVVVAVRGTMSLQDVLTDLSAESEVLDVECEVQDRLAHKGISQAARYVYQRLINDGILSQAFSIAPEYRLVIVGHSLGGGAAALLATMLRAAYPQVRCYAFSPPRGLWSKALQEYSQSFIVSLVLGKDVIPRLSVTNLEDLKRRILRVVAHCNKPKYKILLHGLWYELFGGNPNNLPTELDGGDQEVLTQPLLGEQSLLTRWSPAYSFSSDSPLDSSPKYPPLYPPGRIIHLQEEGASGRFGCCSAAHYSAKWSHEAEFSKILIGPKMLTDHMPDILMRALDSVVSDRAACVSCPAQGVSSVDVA
# NadD block: inhibitors of S. aureus NadD, primary screen, biochemical, colorimetric, uHTS; inhibition, % at 20 µM; AID 602399, 2012; purified NadD enzyme, colorimetric absorbance read-out; actives 0.78% (n = 360,000); Nicotinate-nucleotide adenylyltransferase NadD (Staphylococcus aureus N315); in the data active means inhibition above about 26%
# MsrA conf: bovine MsrA inhibitors, retest, confirmation, biochemical, absorbance, HTS | shares compounds with MsrA inh | purified bovine MsrA, absorbance read-out | inhibition, % at 15.5 µM | actives 41% (n = 2,300);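 further: coupled to thioredoxin reductase with NADPH and selenocystamine and DMSO as substrate; 0% = vehicle only and 100% = full effect of reference inhibitor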
# * hit, by the source's call; . = no result shown. Hits are enriched below; roughly 3.2% of the tested compounds scored in any of these assays. Unless noted, no stated cut-off is given here; in the data, active means inhibition above about 4.5%; inactive means the rest.
SMILES,bovine MsrA act,DSG3 Ab inh,MsrA inh,rCAG RNA binder,DAGLB inhibitor,NadD block,MsrA conf
CCCOc1ccc(-c2cc(C(C)=O)c3n(c2=O)CCC3)cc1,.,.,.,0,.,.,.
OCCCN=c1cc(-c2ccccc2)oc2ccc(Cl)cc12,-4,101,4.8*,7,0,-9,4
CCN1C(=O)c2ccccc2Sc2ccc(C(=O)NCCCN(CC(C)C)CC(C)C)cc21,0,98,0,-5,0,-2,.
O=Cc1ccc(O)cc1O,-3,99,3,-2,-1,6,.
O=C1CCC/C1=C/Nc1ccc(Cl)cc1,-3,96,6.0*,2,-3,-1,5
CN(C)c1ccc(/C=N/N2C(=S)SC(C)(C)C2N(O)C(=O)Nc2ccc([N+](=O)[O-])cc2)cc1 (stereo unspecified),-10,95,6.1*,8,5,20,2
COc1cc(/C=C/CN2CCC(C(=O)NC(c3ccc(F)cc3)c3ccc4ccccc4n3)CC2)ccc1OC(C)=O (stereo unspecified),4,.,-1,4,.,6,.
Cc1ccc2cc(/C=N/NC(=O)CN3CCOCC3)c(Cl)nc2c1,-3,98,5.0*,4,4,1,3
CCc1nnc(NS(=O)(=O)c2ccc(NC(=O)c3ccccc3O)cc2)s1,-1,94,0,14,4,-2,.
O=C(O)c1ccc(N/N=C/c2c(F)cccc2Cl)cc1,-6,92,6.5*,2,2,-5,4
Cc1[nH]c2ccccc2c1/C=N/NC(=O)c1ccc(N)cc1,-5,107,5.5*,-1,2,-4,4.7*
C/C(=N\Nc1ccc(C#N)cc1[N+](=O)[O-])c1ccc(O)cc1,-4,102,16*,5,32,2,17*
c1ccc(Sc2ccncc2)cc1,-2,106,1,0,-3,0,.
O=S1(=O)CCSC[C@@H](CNCc2ccco2)N1,.,.,2,0,.,.,.
COC(=O)[C@H](C)N(Cc1cn(Cc2ccccc2)nn1)S(=O)(=O)c1ccccc1Br,.,.,.,1,.,.,.
CCOC(=O)C1(C)CCCCCN1C(=O)c1ccc(OC)cc1 (stereo unspecified),-4,.,-1,0,.,3,.
Cc1[nH][nH]c(=O)c1C(c1c(C)[nH][nH]c1=O)c1cn(C)c2ccccc12,-2,99,1,3,3,0,.
O=C(NCCc1ccccc1)c1ccc(=O)oc1,-15,70,8.2*,33,1,-1,8.0*
O=C(N/N=C/c1ccc(Br)s1)c1ccncc1,-8,104,4.7*,1,-1,-4,4.8*
COc1ccc(S[C@]2(C(=O)N3CCOCC3)CC(=O)N(C(=O)c3ccccc3)[C@@H]2c2ccc(OC)cc2)cc1,.,.,.,8,.,.,.
CNC(=O)C[C@H]1C(=O)N(c2ccc(Br)cc2)C[C@@H]1CSC,-1,97,5.6*,2,-1,-2,3
COc1ccccc1NS(=O)(=O)c1cc([N+](=O)[O-])ccc1N/N=C/c1sc(N2CCOCC2)nc1-c1ccccc1,-2,115,11*,4,-2,37*,7.0*
O=C(NC[C@H]1CCCO1)c1cccc2c1C(=O)c1ccc(-c3ccc(F)cc3OCc3ccccc3)cc1S2(=O)=O,-10,88,2,22,2,17,.
O=S(=O)(CC1NCCc2ccccc21)NCc1ccccc1 (stereo unspecified),.,.,.,0,.,.,.
O=C(NCC1CCCO1)c1nn2c(c1Cl)NC(c1ccc(F)cc1)CC2C(F)(F)F (stereo unspecified),-4,99,1,-10,-1,-1,.
SMILES,bovine MsrA act,DSG3 Ab inh,MsrA inh,rCAG RNA binder,DAGLB inhibitor,NadD block,MsrA conf
CSc1nc2sc3c(c2c2nnnn12)CCCC3,-6,100,12*,6,-7,-11,17*
Cc1ccc(NS(=O)(=O)c2ccc(-n3cccn3)cc2)c(Cl)c1,-2,100,0,8,0,-6,.
CCc1nc2c(OCc3cccc(Cl)c3)cccn2c1N(C)C(=O)CC(C)C,0,.,-1,-1,.,8,.
N#Cc1c(N2CCCC2)ccc(Br)c1Cl,-11,.,6.0*,1,-9,-7,9.0*
COc1ccc(Nc2cc3n(c(=O)n2)CCc2cc(OC)c(OC)cc2-3)c(C)c1,-5,102,4.9*,8,1,-2,3
CC(C)(C)NC(=O)C(c1ccc(C#N)cc1)n1c(=O)c(-c2ccccc2)nc2ccccc21 (stereo unspecified),.,.,2,5,.,.,.
CC(=O)Nc1cc(-c2ccc(C(=O)NC3CC3)cc2)cn2c(-c3cccc(C(F)(F)F)c3)cnc12,-2,.,0,10,.,0,.
C/C(=N\NC(N)=S)c1ccc(Cl)s1,-4,97,5.7*,0,1,9,4.8*
CN1OC[C@@H]2CN(S(=O)(=O)c3ccccc3)[C@H](c3ccccc3Br)C[C@@H]21,-2,.,-1,1,.,-1,.
O=C(O)c1cc([N+](=O)[O-])ccc1C(=O)Nc1cccc([N+](=O)[O-])c1,-4,109,0,-2,-3,-2,.
COc1cc2c(cc1OC)-c1cc(Nc3ccccc3)nc(=O)n1CC2,-3,112,5.1*,6,-5,1,3
CC1=CC(=O)[C@@H](O)[C@@H](c2ccccc2Br)N1C,-5,105,5.3*,0,-5,-1,4
C/C(=N\Nc1ccc(S(N)(=O)=O)cc1[N+](=O)[O-])c1ccccc1O,-15,72*,9.9*,10,9,1,4.7*
N#Cc1cc([N+](=O)[O-])ccc1N1CCCC1,-2,99,11*,1,0,3,5.0*
COc1ccc(NC(=O)C2(C)Cc3c(-c4cccc(C(F)(F)F)c4)ccnc3O2)cn1 (stereo unspecified),1,.,1,0,.,-1,.
CC(=O)c1sc(C(C)(C)C)cc1NC(=O)CCC(=O)O,-1,112,1,-1,1,4,.
S=c1[nH]nc(-c2ccco2)n1/N=C/C=C/c1ccco1,3,102,1,20,2,-3,.
O=C(Nc1nc(-c2nc3ccccc3s2)cs1)c1ccc(S(=O)(=O)N2CCOCC2)cc1,-8,98,5.0*,8,-4,27,1
CCCCOC(=O)C1CN(c2ccccc2)N=C1C(=O)OCC (stereo unspecified),0,97,53*,-7,-4,-2,2
NS(=O)(=O)c1ccc(Nc2ccccc2)c([N+](=O)[O-])c1,-11,95,4.9*,1,4,-14,3
COc1cc(NC(=O)c2ccc3c(c2)C(=O)N(CCC(C)C)C3=O)c(C(=O)O)cc1OC,-3,108,-2,6,-1,1,.
